Values without a mark were called inactive. Records with an inconclusive call do not appear. Entries that show only a call come without a potency. Activity calls are given as the source filed them. Unless noted, calls come from the whole dose curve.
Legend:
[1] = Nuclear factor erythroid 2-related factor 2/antioxidant responsive element (Nrf2/ARE) small molecule agonists: qHTS cell viability counter screen in human keratinocytes (AID 1919968; active = well fitted curve in the direction sought with a large enough effect in the repeat runs; an effect the other way counts as inactive or inconclusive; note: nearly all actives have a fitted effect of over 55% in size; note: potency is the fitted concentration of half-maximal effect)
How it was run: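 KeratinoSens cells (HaCaT keratinocytes stably carrying an ARE-luciferase reporter) were seeded at 1,500 cells/well and rested 5 h at 37 C/5% CO2. They were then exposed to compounds in DMSO for 23 h. Viability was read by CellTiter-Fluor fluorescence after 1 h.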

[2] = Nuclear factor erythroid 2-related factor 2/antioxidant responsive element (Nrf2/ARE) small molecule agonists: luciferase reporter gene qHTS assay in human keratinocytes (AID 1919969); note: nearly all actives have a fitted effect of over 35% in size; note: potency is the fitted concentration of half-maximal effect
[3] = target: Gonadotropin-releasing hormone receptor (Homo sapiens) (UniProt P30968); assay: Human gonadotropin-releasing hormone receptor (GnRHR) small molecule agonists, calcium flux assay in GnRHR-HEK293 cells (AID 1920063); note: nearly all actives have a fitted effect of over 35% in size
Chain of Gonadotropin-releasing hormone receptor (Homo sapiens) (P30968 whole entry, looked up): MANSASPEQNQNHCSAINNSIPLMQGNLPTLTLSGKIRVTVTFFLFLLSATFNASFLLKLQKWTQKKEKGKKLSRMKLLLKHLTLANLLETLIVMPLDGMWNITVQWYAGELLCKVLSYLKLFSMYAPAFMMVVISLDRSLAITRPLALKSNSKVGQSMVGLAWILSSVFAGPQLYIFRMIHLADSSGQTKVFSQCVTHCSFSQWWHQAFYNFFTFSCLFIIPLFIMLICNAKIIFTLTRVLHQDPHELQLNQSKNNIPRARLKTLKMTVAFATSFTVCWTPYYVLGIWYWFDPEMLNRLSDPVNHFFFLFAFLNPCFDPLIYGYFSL
How it was run: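 HEK293 cells stably expressing human GnRHR were plated 18 h at 37 °C, loaded with calcium dye 1 h at 37 °C, then given compound in agonist mode; fluorescence (Ex/Em 480/540) read kinetically for 3 min at 1 s intervals.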

[4] = target: KiSS-1 receptor (Homo sapiens) (UniProt Q969F8); assay: Human kisspeptin (KISS1R) small molecule agonists, calcium flux assay in KISS1R-HEK293 cells (AID 1920064; active = well fitted curve in the direction sought with a large enough effect in the repeat runs; an effect the other way counts as inactive or inconclusive)
Chain of KiSS-1 receptor (Homo sapiens) (Q969F8 whole entry, looked up): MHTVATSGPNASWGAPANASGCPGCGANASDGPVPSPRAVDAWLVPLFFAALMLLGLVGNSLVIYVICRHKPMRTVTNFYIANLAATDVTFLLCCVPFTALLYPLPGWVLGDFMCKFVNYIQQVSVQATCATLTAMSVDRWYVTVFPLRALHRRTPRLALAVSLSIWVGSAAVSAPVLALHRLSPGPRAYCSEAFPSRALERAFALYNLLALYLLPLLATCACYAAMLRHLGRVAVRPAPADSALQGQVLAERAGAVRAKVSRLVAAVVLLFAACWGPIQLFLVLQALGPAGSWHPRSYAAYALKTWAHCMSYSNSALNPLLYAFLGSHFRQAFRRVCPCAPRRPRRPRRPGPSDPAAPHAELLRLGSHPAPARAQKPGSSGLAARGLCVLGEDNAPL
How it was run: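 HEK293 cells stably expressing human KISS1R were plated 18 h at 37 °C, loaded with calcium dye for 1 h at 37 °C, then given compound by pin tool. Fluorescence (Ex/Em 480/540) was read kinetically for 3 min.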

[5] = G protein-coupled receptor (GPCR) small molecule agonists, calcium flux assay: HEK293 wild type cell line counter screen (AID 1920065)
How it was run: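 Cells were plated and cultured 18 h at 37 C/5% CO2, then loaded with calcium dye for 1 h at 37 C. Compounds in DMSO were pin-transferred in agonist mode, and fluorescence (Ex/Em 480/540) was read kinetically for 3 min at 1 s intervals.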

[6] = p53 small molecule agonists, cell-based qHTS assay with human liver microsomes: qHTS cell viability counter screen (AID 1963579); note: nearly all actives have a fitted effect of over 45% in size
How it was run: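 p53RE-bla cells, 4,000/well, dosed 5 hours after plating, with human liver microsomes (0.5 mg/mL final) plus NADPH (0.5 mg/mL final), 16 hours at 37 C. Viability read as CellTiter-Glo luminescence after 30 min at room temperature.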

[7] = p53 small molecule agonists, cell-based qHTS assay with rat liver microsomes: qHTS cell viability counter screen (AID 1963580); note: nearly all actives have a fitted effect of over 45% in size
How it was run: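 p53RE-bla HCT-116 cells (4,000/well) rested 5 h at 37 C, then given Tox21 compounds in DMSO with rat liver microsomes (0.5 mg/mL final) plus NADPH (0.5 mg/mL final) for 16 h at 37 C. Viability read by CellTiter-Glo luminescence after 30 min at room temperature.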

[8] = p53 small molecule agonists, cell-based qHTS assay: qHTS cell viability counter screen (AID 1963581); note: nearly all actives have a fitted effect of over 45% in size
How it was run: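 p53RE-bla HCT-116 cells were exposed to compounds for 16 h at 37 C; after the beta-lactamase FRET read in the same wells, CellTiter-Glo was added and luminescence (intracellular ATP) read after 30 min at room temperature.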

[9] = target: 5-hydroxytryptamine receptor 2A (Homo sapiens) (UniProt P28223); assay: 5-hydroxytryptamine receptor 2A (HTR2A) small molecule antagonists, cell-based qHTS assay (AID 1963586); note: nearly all actives have a fitted effect of over 45% in size
Chain of 5-hydroxytryptamine receptor 2A (Homo sapiens) (P28223 whole entry, looked up): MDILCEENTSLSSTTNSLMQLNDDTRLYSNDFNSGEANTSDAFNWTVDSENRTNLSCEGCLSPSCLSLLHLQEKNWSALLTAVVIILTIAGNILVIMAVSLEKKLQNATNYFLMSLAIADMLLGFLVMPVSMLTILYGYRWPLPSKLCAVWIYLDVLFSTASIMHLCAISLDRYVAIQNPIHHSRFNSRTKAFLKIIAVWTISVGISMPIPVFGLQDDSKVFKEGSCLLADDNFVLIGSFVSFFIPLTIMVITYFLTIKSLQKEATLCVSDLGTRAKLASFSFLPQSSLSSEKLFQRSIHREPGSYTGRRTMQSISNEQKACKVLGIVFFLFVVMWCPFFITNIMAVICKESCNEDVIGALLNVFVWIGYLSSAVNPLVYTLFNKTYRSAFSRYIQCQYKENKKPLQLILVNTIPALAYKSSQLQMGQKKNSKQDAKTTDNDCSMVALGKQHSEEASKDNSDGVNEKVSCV
How it was run: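 Antagonist-mode intracellular calcium assay: DOI (4 nM) added after 5 min compound pre-incubation at room temperature to dye-loaded HTR2A-CHO cells. Fluorescence followed for 3 min, sampled every second.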

[10] = target: 5-hydroxytryptamine receptor 2A (Homo sapiens) (UniProt P28223); assay: 5-hydroxytryptamine receptor 2A (HTR2A) small molecule agonists, cell-based qHTS assay (AID 1963587); note: nearly all actives have a fitted effect of over 30% in size
How it was run: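 HTR2A-CHO cells, plated 18 h at 37 C/5% CO2, dye-loaded 1 h at 37 C; compounds in DMSO added by pin tool (agonist mode). Intracellular calcium flux read as kinetic fluorescence on FDSS over 2 min at 1 s intervals.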

[11] = target: Muscarinic acetylcholine receptor M1 (Homo sapiens) (UniProt P11229); assay: Cholinergic receptor muscarinic 1 (CHRM1) small molecule agonists, cell-based qHTS assay (AID 1963589); note: nearly all actives have a fitted effect of over 35% in size
Chain of Muscarinic acetylcholine receptor M1 (Homo sapiens) (P11229 whole entry, looked up): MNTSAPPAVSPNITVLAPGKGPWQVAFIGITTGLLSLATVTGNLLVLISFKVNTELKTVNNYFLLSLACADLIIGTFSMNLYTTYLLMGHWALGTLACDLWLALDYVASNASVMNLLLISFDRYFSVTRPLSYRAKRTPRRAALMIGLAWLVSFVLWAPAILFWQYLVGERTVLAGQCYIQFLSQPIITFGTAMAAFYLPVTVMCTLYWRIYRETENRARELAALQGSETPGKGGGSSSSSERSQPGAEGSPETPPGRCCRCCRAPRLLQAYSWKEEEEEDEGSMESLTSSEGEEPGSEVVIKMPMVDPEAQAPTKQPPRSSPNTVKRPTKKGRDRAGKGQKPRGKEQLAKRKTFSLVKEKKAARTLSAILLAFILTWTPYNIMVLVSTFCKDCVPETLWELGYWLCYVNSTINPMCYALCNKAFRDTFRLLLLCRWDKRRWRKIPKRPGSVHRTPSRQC
How it was run: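 CHO cells stably expressing human CHRM1, seeded 18 h at 37 C/5% CO2, dye-loaded 1 h at 37 C, then given compound in agonist mode; intracellular calcium fluorescence read kinetically at 1 s intervals. Fifteen concentrations, three independent runs.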

[12] = cAMP Responsive Elements (CRE) small molecule antagonists, cell-based qHTS assay (AID 1963591; active = well fitted inhibition curve with a large enough effect in the signal ratio in the repeat runs, not every such curve was filed as active; the % refers to the signal ratio)
How it was run: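 CRE-bla HEK293T cells were plated 18 h at 37 °C/5% CO2, pinned with compound in DMSO, then stimulated with NKH477 at 0.25 uM final for 3 h. LiveBLAzer B/G FRET substrate was added and plates incubated 2 h at room temperature.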

[13] = target: Beta-2 adrenergic receptor (Homo sapiens) (UniProt P07550); assay: Adrenergic beta2 receptor (ADRB2) small molecule antagonists, cell-based qHTS assay (AID 1963592); note: series mostly up to about 92 µM; nearly all actives have a fitted effect of over 50% in size
Chain of Beta-2 adrenergic receptor (Homo sapiens) (P07550 whole entry, looked up): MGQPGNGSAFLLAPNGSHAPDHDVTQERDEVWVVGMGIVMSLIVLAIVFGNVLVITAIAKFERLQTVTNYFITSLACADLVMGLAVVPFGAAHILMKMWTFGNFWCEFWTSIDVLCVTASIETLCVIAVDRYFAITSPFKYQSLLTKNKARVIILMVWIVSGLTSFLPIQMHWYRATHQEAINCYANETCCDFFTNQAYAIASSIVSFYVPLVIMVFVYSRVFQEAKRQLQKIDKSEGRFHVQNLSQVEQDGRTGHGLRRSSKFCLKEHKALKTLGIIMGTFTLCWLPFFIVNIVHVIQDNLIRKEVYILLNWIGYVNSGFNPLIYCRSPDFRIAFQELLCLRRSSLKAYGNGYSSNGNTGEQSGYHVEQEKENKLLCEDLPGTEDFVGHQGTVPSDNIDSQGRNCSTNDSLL
How it was run: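 Cells (CHO, stable ADRB2 overexpression) incubated 18-20hr at 37C; compounds added from DMSO; agonist mix (1nM isoproterenol, 100uM IBMX, 25uM Ro-20-1724) added; 0.5hr RT; d2-cAMP and anti-cAMP-cryptate added; 1hr RT; 665/615 nm read.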

[14] = target: D(2) dopamine receptor (Homo sapiens) (UniProt P14416); assay: Dopamine D2 receptor (DRD2) small molecule agonists, cell-based qHTS assay (AID 1963594); note: nearly all actives have a fitted effect of over 35% in size
Chain of D(2) dopamine receptor (Homo sapiens) (P14416 whole entry, looked up): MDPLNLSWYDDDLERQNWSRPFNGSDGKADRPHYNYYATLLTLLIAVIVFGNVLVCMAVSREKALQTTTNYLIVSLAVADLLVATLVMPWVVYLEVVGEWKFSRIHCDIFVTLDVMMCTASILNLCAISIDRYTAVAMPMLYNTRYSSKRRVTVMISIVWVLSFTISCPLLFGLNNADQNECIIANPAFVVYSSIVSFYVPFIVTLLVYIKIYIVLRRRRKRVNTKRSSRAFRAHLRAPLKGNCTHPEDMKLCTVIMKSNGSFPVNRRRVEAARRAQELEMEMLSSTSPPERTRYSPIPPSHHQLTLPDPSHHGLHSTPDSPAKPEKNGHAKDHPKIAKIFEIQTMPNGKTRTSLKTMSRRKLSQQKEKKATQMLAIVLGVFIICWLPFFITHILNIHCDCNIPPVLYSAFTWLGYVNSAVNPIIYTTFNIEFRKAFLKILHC
How it was run: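 HEK293 cells stably expressing DRD2 were cultured 24 h at 37 C, then given Ro20-1724 (0.1 mM final) and compounds for 10 min at room temperature. NKH477 (200nM) was then added for 30 min. cAMP was read by HTRF.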

[15] = target: D(2) dopamine receptor (Homo sapiens) (UniProt P14416); assay: Dopamine D2 receptor (DRD2) small molecule antagonists, cell-based qHTS assay (AID 1963595; active = well fitted inhibition curve with a large enough effect in the signal ratio in the repeat runs, with a control signal flat; the % refers to the signal ratio; note: potency is the fitted concentration of half-maximal effect)
How it was run: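 Stable D2 receptor HEK293 line, 24 h after seeding. Compound preincubated 10 min, then quinpirole (12 nM) with forskolin analogue NKH477 (200 nM), 30 min, room temperature. Detection by time-resolved FRET of cAMP.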

[16] = target: Muscarinic acetylcholine receptor M1 (Homo sapiens) (UniProt P11229); assay: Cholinergic receptor muscarinic 1 (CHRM1) small molecule antagonists, cell-based qHTS assay (AID 1963588); note: nearly all actives have a fitted effect of over 40% in size; note: potency is the fitted concentration of half-maximal effect
How it was run: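 CHRM1-CHO calcium-flux assay, antagonist mode. Cells were seeded 18 h, dye-loaded 1 h at 37 C and given compound for 5 min at RT, then acetylcholine was added at 50nM. FDSS fluorescence was read 3 min; 15 concentrations, three runs.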

[17] = cAMP Responsive Elements (CRE) small molecule agonists, cell-based qHTS assay (AID 1963590)
How it was run: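 CRE-bla HEK 293T cells in DMEM with 10% dialyzed FBS, NEAA, pyruvate and 25 mM HEPES were plated 18 h at 37 C/5% CO2, then exposed to compounds in DMSO for 3 h before LiveBLAzer B/G FRET substrate addition.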

[18] = target: Beta-2 adrenergic receptor (Homo sapiens) (UniProt P07550); assay: Adrenergic beta2 receptor (ADRB2) small molecule agonists, cell-based qHTS assay (AID 1963593);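 note: CHO cells stably overexpressing human ADRB2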
How it was run: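 CHO cells stably over-expressing ADRB2 were plated overnight at 37C, then dosed with compounds plus a stimulation mix containing 100uM IBMX and 25uM Ro-20-1724 for 0.5hr at room temperature. cAMP was measured by HTRF competition, 1hr.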

Compound	Potency [1]	Potency [2]	Potency [3]	Potency [4]	Potency [5]	Potency [6]	Potency [7]	Potency [8]	Potency [9]	Potency [10]	Potency [11]	Potency [12]	Potency [13]	Potency [14]	Potency [15]	Potency [16]	Potency [17]	Potency [18]
CCN1C=CN(C)C1C (stereo not given)	inactive	inactive	inactive	inactive	inactive	inactive	inactive	inactive	inactive	inactive	inactive	inactive	inactive	inactive	inactive	–	–	–
N#CSCSc1nc2ccccc2s1	13.7 µM (active)	9.69 µM (active)	inactive	inactive	inactive	inactive	inactive	inactive	inactive	inactive	inactive	–	inactive	inactive	54.5 µM (active)	inactive	–	–
C[C@]12CCC(=O)C=C1CC[C@H]1[C@@H]3CC[C@](O)(C(=O)CO)[C@@]3(C)C[C@H](O)[C@@]12F	inactive	inactive	inactive	inactive	inactive	inactive	inactive	inactive	inactive	inactive	–	inactive	inactive	–	inactive	inactive	inactive	–
N#CCCOCCOCCC#N	inactive	inactive	inactive	inactive	inactive	inactive	inactive	inactive	inactive	inactive	–	inactive	inactive	inactive	inactive	inactive	inactive	inactive
CCN(C(=O)N(CC)c1ccccc1)c1ccccc1	inactive	inactive	inactive	inactive	inactive	inactive	inactive	inactive	inactive	inactive	inactive	–	inactive	inactive	inactive	inactive	–	–
CCCC1CCOC(C)S1 (stereo not given)	inactive	inactive	inactive	inactive	inactive	inactive	inactive	inactive	inactive	inactive	–	inactive	inactive	inactive	–	inactive	inactive	inactive
CC(C)(COC(=O)c1ccccc1)COC(=O)c1ccccc1	inactive	inactive	inactive	inactive	inactive	inactive	inactive	inactive	inactive	inactive	inactive	inactive	inactive	inactive	–	–	inactive	–
CCC/C=C(\C=O)CC	inactive	inactive	inactive	inactive	inactive	inactive	inactive	inactive	inactive	inactive	inactive	inactive	inactive	inactive	–	–	inactive	inactive
Oc1ccccc1F	inactive	inactive	inactive	inactive	inactive	inactive	inactive	inactive	inactive	inactive	inactive	inactive	inactive	–	inactive	–	inactive	–
CCCCCOC(=O)COc1cc(N2C(=O)C3=C(CCCC3)C2=O)c(F)cc1Cl	inactive	61.1 µM (active)	inactive	inactive	inactive	inactive	inactive	inactive	inactive	inactive	inactive	–	–	inactive	inactive	–	inactive	–
CCCC(=O)O[C@]1(C(=O)CO)CC[C@H]2[C@@H]3CCC4=CC(=O)CC[C@]4(C)[C@H]3[C@@H](O)C[C@@]21C	inactive	inactive	inactive	inactive	inactive	inactive	inactive	inactive	inactive	inactive	inactive	–	inactive	inactive	inactive	–	inactive	–
CCCc1nc(C)c2c(=O)[nH]c(-c3cc(S(=O)(=O)N4CCN(CC)CC4)ccc3OCC)nn12	inactive	inactive	inactive	inactive	inactive	inactive	inactive	inactive	inactive	inactive	inactive	–	inactive	inactive	inactive	inactive	–	–
CC[N+](CC)(CC)CCOC(=O)C(C1CCCC1)C1CCCC1	inactive	inactive	inactive	inactive	inactive	inactive	inactive	inactive	inactive	inactive	inactive	–	inactive	inactive	inactive	0.0016 µM (active)	–	–
N#CCCNCCC#N	inactive	inactive	inactive	inactive	inactive	inactive	inactive	inactive	inactive	inactive	inactive	inactive	inactive	inactive	inactive	–	inactive	–
C[C@H]1c2cccc(O)c2C(O)=C2C(=O)[C@]3(O)C(O)=C(C(N)=O)C(=O)[C@@H](N(C)C)[C@@H]3[C@@H](O)[C@@H]21	inactive	inactive	inactive	inactive	inactive	inactive	inactive	inactive	inactive	inactive	inactive	–	–	inactive	inactive	inactive	–	inactive
CC/C=C\CC/C=C/CO	inactive	inactive	inactive	inactive	inactive	inactive	inactive	inactive	inactive	inactive	–	inactive	inactive	inactive	inactive	inactive	inactive	–
